About 3,700 (7%) of roughly 53,000 sequences were called active.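 Rule for the calls: active = gene knockdowns whose robust z-score for IL-1 alpha signal is at least 2 or at most -2, so actives lie on both sides; inactive = the rest.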 The sample as a whole holds a higher share of actives than the screen did.
Assay: Components of the Cytosolic LPS Sensing Pathway: Gene Identification via Genome-wide siRNA Screen;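 note: robust z of the log signal after scaling to non-targeting control siRNA wells of the plate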
Conditions: RAW264.7 macrophages, IL-1a HTRF, actives lie on both sides, screened at 100 nM (by protocol), cells primed 5 h with Pam3CSK4 first
Procedure, shortened: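 Using IL-1a HTRF as read-out, the screen measured release from RAW264.7 cells after 48h siRNA knockdown (100 nM), 5 h Pam3CSK4 priming and 24 h cytosolic LipidA. Values were expressed relative to negative-control wells as robust z-scores.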

z-score, inactive:
GCAUAUGGAUAAGAUUGUUTT against Efr3a -0.363
GGGCAAAUGUAAAAAGACUTT against Fst 1.28
CCUUGGUGGUCUGAAAUAATT against Cyp4a31 -0.159
CGGUGGCAAAAUGAGAAGUTT against Cd79a -0.142
GGCAUUCCCAGUCGUAAAGTT against Kctd3 -1.1
GGCGGUUAAUGACAAGAACTT against Sdk2 -0.0303
GGUGAUGCUAAAUUCUGAUTT against Mpc2 -1.92
GGUAGAGAUCAUCAAUGCATT against Ggt5 0.0858
GCCAACCUUCAAGGAAUAUTT against Cyp2b10 1.4
GCACAUGUAUCCAUGCUUCTT against Kcnj11 -0.815
CCCGAGAUGUAUCAUCUAATT against Krcc1 -0.31
GGUUUCAGAGCUAAACCCUTT against Larp4b 0.235
GCGGCAGAUCUUCGAUUUCTT against Nkain1 0.168
CCAGGAGUCGAGUGAUGGUTT against Rtl1 0.886
GCUGAUGACCACUGAGUUUTT against Tsr2 1.34
GGCCUUAGUAUUCUGCCUCTT against Nuak1 0.395
GGCUGUUAUCCAGAGAGAUTT against Nim1k 0.177
GACAGGCGGCCUUCCGAGATT against Hyi -0.479
GGGAAAGUAAUUGAUAAACTT against Mtrr 0.59
GGUGUUUCAUAUGGUUACUTT against Psma3 -0.94
GGACAGAUACGUUAUCAAGTT against Il3 1.31
CGGCCUCCAUGUUAAGAUATT against Csf2rb2 -0.249
CCAAUUGGGCCACACGUAATT against Tial1 1.15
CCCGAUUAUCUAGUGAUACTT against Sbk1 0.311
GGUUUUUCUAACUUUGGUCTT against Cdcp2 -0.0176
GUACCUCUACUAUUCCUUUTT against Krtap5-2 -0.13
GGAGAUUUCCCGACUUAACTT against Tnip2 1.68
GGCUUUGUUAGUCUAUGACTT against Dzip1l -0.552
GGAUACAAAUGAAAGCUUATT against Zfp354b -0.307
GGUACUAGAUGACAAAAACTT against Cfap20 0.436
GCUUGUUGCCUAGGACCUATT against Eif1ad -1.14
GCACAUGCAUGGCUCUAAGTT against Hinfp 0.779
GGCCACCAUUUCUGAAAUCTT against Tecr 0.714
GGACACUUUCAGACCUUAGTT against Ankrd27 -0.116
GCAUGCACUUAAGAUUCUATT against Lypd6b 0.595
GGUGAAGAGGAAGAUCCUGTT against Ctdnep1 0.421
GGAUGUGACUCAGAUUGGGTT against Tmem171 0.0209
CGAACUGAAGGUUUUCAAUTT against Knstrn 0.422
GCCGAACGUGUUUAAACUCTT against Psd3 0.0404
GGAAUCUUCCAGAACUAAATT against Rufy1 0.912
GCAUGUUUAGAACUAGCUCTT against Zfp87 0.76
CCUUUAAAAGUACCAACCCTT against B9d1 0.679
GGGUAGGGCAGUCUACUUATT against F2r -0.407
CCUAUACAUGCUACUGAACTT against Itga9 -0.723
GCGAUGCUCCUAAUUCUUATT against Dusp21 -1.18
GGUGGAAAGAGAGAGCUACTT against Slc12a7 0.458
CCUAUCUCCCUGUUCGAUATT against Rab36 -1.01
CGGACAGAUACAAUAGCUATT against Zc3h4 -1.53
GGUUGUGCACAGCAGUGUUTT against Crct1 -0.716
GGGUUUCCAGUACCUCAAUTT against Serpina6 -1.28
GCAAUUCCUCUUUUAGUCCTT against Spag6l -1.38
GGUGUAAGAACUUCAAGUUTT against Tlr9 0.199
GGUGGACAUGUGGAAUGAUTT against Ubxn11 0.463
CCAACACUACCAGAGAACGTT against Pfkfb1 -0.808
GGCGAGUCUACGUGACACUTT against Arrb1 0.701
GCCCAAAAAGUGCUUGCUGTT against Tmem215 -1.76
CCUCUUAUCUCGAACAUUATT against Dsn1 0.95
GUCUUAUACACGUGUGGACTT against Cklf -0.198
GCCAGGAGUACUGUAUAUATT against Spint1 -0.366
GGGUGUCACAAAAUAAAAUTT against Sigirr -0.245
GGUUUUUGAGUGGGAGACCTT against Khdc3 -0.578
GGCCUGAGUAUAAAGUUAGTT against Wbp2 1.6
GGAAUCAUGCUGAAAGAGATT against Apom -0.123
GGACACAGGACUCUACACCTT against Psg16 0.293
GCAUCUCACUUUUGACCUATT against Retreg2 0.928
GGUAGACUGAACUUCAGCATT against Larp6 -1.31
CCAGAUGCUAUGCUAGGGATT against Clec4a1 -0.0541
GCUGAUGCUCCAUUGAAUGTT against Prr27 0.228
CGAAUACCUGAAGUGCAAATT against Art3 0.454
CCUUCUAGUUUGCCUCUGGTT against Olfr877 0.332
GGAAUCGAAACCAAUGUGUTT against Il1rl2 -0.471
CGACUAUUUGGGUGGCAAGTT against Scin -0.103
GGCACUGAAGGAGAACCUGTT against Rbbp8nl -0.336
GCUCCUACUACUGCUUUGCTT against Crem 0.979
GGAAGAAUUUAAGAAGUUCTT against Pdia3 1.24
AUUUCUGUAAGGCAAAUGUTT against Olfr970 -0.454
UGAAGGCAAAUCACUCUUUTT against Olfr181 -0.042
GGUCUUGUGCAUAAAACAGTT against Ece2 -1.06
GGACAAGGAACAGAGCCUUTT against Rnf183 -1.27
CCAUACAGAGGUGACAGUUTT against Olfr816 -0.23
GGAUGUGCAAGGAAUCUCATT against Spint1 0.741
GGGUUUCACCCAAAGCCUUTT against Zfp354c -1.41
CCAGAGGUCUCUAUUAAGATT against Cad -0.0939
CCAUGACAUUUCCUAAGUUTT against Sall3 -0.2

z-score, active:
GCUGCACAUUGUCCAUUAUTT against Car12 2.3
GCUUUACUCCAGAUGGAUCTT against Chaf1b 3.23
GCCAGGAAUGCUAUUCUCGTT against Lrg1 -2.26
GGCCCUUCAUGAAGAGCAATT against Carf 2.07
GGUGCAGCACUUCAAAGUGTT against Grap 2.41
CCCUAACUACUUCAUGAAUTT against Paip1 -2.11
GCAGAGCAUGCCUUACUGUTT against Eif4ebp1 4.39
GGAUUGAGUGACGACUGACTT against Nova2 2.25
GCCAAUGCAGGGUAAGUACTT against Tmtc2 -2.83
GGAAAUGGUCCCUCUGUGUTT against Tspoap1 -2.99
GGGCAGUGAAAUCCUGUCUTT against Trim16 -2.81
GGGAAAGCACUCCAACACATT against Frem1 -2.12
GGCAUUGAAGGAAGUGAUCTT against Psmg3 -2.9
GGCUGUCAUACUUUCAGGGTT against Hyal5 2.51
GGUCGACAUUUUGAAGGAGTT against Fthl17e -2.63
GGAGCAGAAUGAGAAGACUTT against Marchf8 2.16
GCCAUAUCAACCGUAUUGGTT against Lzts3 -2.58
CGGUGCGAUCUCUCAAAGUTT against Cryba4 2.97
GCUUCUGUCAUAAUGAUAUTT against Pramel6 -2.33
GGGAGAUGCAACCUCUCUUTT against Dennd5b 2.91
GCUCUACCUCAGAUAAAGGTT against Banf2 -2.45
CCCAAAACUCUAGCUACUATT against Olfr824 -3.03
GGUUCAAAUGUUCUCCAUATT against 9530080O11Rik 2.55
GGCUCUAACAGCUACAUGUTT against Hspb7 -2.21
